The full data set covers some 7,900 targets. This sample favours those with a hit. About 0.6% of all pairs of compound and target were hits.
Key:
Test in all cases: log2 fold change, soluble protein after heating vs DMSO (PISA); higher = thermal stabilisation; K562 cells, 10 uM, 30 min; active = over 0.2 and 3.5 SD of the protein, either way, in both replicates (recomputed)
[1] = compound: C1COCCN1CCN2C3=CC=CC=C3N=C2NC(=O)C4=CC(=CC=C4)[N+](=O)[O-] [IRAK-1-4 Inhibitor I]
Method in brief: (§1)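 For each measurement, 10 μM compound was applied for 30 min to K562 cells at 2×10^6 cells/mL. Aliquots were heated for 3 min across 48°C-58°C, pooled, and extracted in PBS with 0.5% NP-40 at 4°C; the supernatant after 21,000xg for 90 min was soluble protein. This was quantified by TMTpro 16plex LC-MS/MS with channel sums equalised, and thermal stability was reported relative to control samples from duplicates, on a log2 fold-change scale.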

[2] = compound: C=CC(=O)N1CCC[C@@H](n2nc(-c3ccc(Oc4ccccc4)cc3)c3c(N)ncnc32)C1 [ibrutinib]
Method in brief: as §1

[3] = compound: CC(=O)c1cnc2ccc(-c3cc(Cl)c(O)c(Cl)c3)nc2c1N[C@H]1CC[C@H](CN(C)C)CC1
Method in brief: as §1

[4] = compound: CC(C)(C)Cn1c(N)nc2ccc(-c3[nH]c(C(C)(C)C)nc3-c3ccc(F)cc3)nc21 [ralimetinib]
Method in brief: as §1

[5] = compound: CC(C)(O)CC(=O)NCCn1ccc2ncnc(Nc3ccc(Oc4cccc(C(F)(F)F)c4)c(Cl)c3)c21
Method in brief: as §1

[6] = compound: CC(C)C1=C2N=C(C=C(N2N=C1)NCC3=CC=CC=C3)NCCCCCCN
Method in brief: as §1

[7] = compound: CC(C)C[C@@H](C=O)NC(=O)[C@H](CC(C)C)NC(=O)[C@H](CC(C)C)NC(=O)OCc1ccccc1
Method in brief: as §1

[8] = compound: CC(C)N(C[C@H]1O[C@@H](n2cnc3c(N)ncnc32)[C@H](O)[C@@H]1O)[C@H]1C[C@@H](CCc2nc3cc(C(C)(C)C)ccc3[nH]2)C1 [pinometostat]
Method in brief: as §1

[9] = compound: CC1=C(C(CC(=O)N1)C2=CC=C(C=C2)C(F)(F)F)C(=O)NC3=C(C=C4C(=C3)C=NN4)F
Method in brief: as §1

[10] = compound: CC1=C(C2=C(C=C1)C(=O)C3=CC=CC=C3N2CCCN)C
Method in brief: as §1

Measured: log2 fold change

MIEN1 (UniProt Q9BRT3)
Chain of UniProt Q9BRT3 (Q9BRT3 whole entry, looked up): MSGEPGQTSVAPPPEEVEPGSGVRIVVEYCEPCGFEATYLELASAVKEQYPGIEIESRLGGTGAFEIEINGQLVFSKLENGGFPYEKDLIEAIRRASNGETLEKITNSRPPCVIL
inactive: [1] 0.105 | [2] -0.029 | [3] -0.051 | [4] -0.075 | [5] -0.091 | [6] 0.074 | [7] -0.036 | [8] 0.019 | [9] 0.004 | [10] 0.045

KDELR2 (UniProt P33947)
active: [7] -0.568
inactive: [1] -0.007 | [2] 0.03 | [3] -0.14 | [4] 0.127 | [5] -0.035 | [6] -0.047 | [8] -0.008 | [9] 0.024 | [10] 0.103

LSR (UniProt Q86X29)
inactive: [1] 0.053 | [2] 0.006 | [3] -0.139 | [4] -0.009 | [5] 0.058 | [6] 0.093 | [7] 0.086 | [8] -0.046 | [9] -0.035 | [10] -0.008

IGFBP4 (UniProt P22692)
inactive: [1] 0.011 | [2] -0.015 | [3] 0.171 | [4] -0.04 | [5] 0.047 | [6] 0.028 | [7] 0.054 | [8] 0.032 | [9] 0.034 | [10] -0.09

LPCAT3 (UniProt Q6P1A2)
inactive: [1] 0.014 | [2] -0.034 | [3] 0.099 | [4] 0.009 | [5] 0.148 | [7] -0.004 | [8] 0.083 | [9] -0.004 | [10] 0.03
active: [6] -0.65

INPP1 (UniProt P49441)
inactive: [1] -0.001 | [2] 0.023 | [3] -0.003 | [4] -0.108 | [5] -0.039 | [6] 0.016 | [7] -0.007 | [8] -0.054 | [9] -0.072 | [10] -0.03

MAPK12 (UniProt P53778)
Chain of UniProt P53778 (P53778 whole entry, looked up): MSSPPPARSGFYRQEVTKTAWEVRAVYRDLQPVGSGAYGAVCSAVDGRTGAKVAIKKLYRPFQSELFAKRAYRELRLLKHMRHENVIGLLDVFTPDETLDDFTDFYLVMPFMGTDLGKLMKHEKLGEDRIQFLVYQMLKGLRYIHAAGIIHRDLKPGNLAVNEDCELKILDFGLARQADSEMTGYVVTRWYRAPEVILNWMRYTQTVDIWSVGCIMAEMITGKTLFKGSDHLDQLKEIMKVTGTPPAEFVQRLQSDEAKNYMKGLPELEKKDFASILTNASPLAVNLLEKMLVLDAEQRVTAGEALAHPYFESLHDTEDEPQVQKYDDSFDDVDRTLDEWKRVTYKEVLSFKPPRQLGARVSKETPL
inactive: [1] 0.074 | [2] 0.066 | [3] 0.201 | [4] -0.046 | [5] 0.001 | [6] 0.388 | [7] -0.005 | [8] -0.004 | [9] 0.207 | [10] -0.025

MED1 (UniProt Q15648)
Chain of UniProt Q15648 (Q15648 whole entry, looked up): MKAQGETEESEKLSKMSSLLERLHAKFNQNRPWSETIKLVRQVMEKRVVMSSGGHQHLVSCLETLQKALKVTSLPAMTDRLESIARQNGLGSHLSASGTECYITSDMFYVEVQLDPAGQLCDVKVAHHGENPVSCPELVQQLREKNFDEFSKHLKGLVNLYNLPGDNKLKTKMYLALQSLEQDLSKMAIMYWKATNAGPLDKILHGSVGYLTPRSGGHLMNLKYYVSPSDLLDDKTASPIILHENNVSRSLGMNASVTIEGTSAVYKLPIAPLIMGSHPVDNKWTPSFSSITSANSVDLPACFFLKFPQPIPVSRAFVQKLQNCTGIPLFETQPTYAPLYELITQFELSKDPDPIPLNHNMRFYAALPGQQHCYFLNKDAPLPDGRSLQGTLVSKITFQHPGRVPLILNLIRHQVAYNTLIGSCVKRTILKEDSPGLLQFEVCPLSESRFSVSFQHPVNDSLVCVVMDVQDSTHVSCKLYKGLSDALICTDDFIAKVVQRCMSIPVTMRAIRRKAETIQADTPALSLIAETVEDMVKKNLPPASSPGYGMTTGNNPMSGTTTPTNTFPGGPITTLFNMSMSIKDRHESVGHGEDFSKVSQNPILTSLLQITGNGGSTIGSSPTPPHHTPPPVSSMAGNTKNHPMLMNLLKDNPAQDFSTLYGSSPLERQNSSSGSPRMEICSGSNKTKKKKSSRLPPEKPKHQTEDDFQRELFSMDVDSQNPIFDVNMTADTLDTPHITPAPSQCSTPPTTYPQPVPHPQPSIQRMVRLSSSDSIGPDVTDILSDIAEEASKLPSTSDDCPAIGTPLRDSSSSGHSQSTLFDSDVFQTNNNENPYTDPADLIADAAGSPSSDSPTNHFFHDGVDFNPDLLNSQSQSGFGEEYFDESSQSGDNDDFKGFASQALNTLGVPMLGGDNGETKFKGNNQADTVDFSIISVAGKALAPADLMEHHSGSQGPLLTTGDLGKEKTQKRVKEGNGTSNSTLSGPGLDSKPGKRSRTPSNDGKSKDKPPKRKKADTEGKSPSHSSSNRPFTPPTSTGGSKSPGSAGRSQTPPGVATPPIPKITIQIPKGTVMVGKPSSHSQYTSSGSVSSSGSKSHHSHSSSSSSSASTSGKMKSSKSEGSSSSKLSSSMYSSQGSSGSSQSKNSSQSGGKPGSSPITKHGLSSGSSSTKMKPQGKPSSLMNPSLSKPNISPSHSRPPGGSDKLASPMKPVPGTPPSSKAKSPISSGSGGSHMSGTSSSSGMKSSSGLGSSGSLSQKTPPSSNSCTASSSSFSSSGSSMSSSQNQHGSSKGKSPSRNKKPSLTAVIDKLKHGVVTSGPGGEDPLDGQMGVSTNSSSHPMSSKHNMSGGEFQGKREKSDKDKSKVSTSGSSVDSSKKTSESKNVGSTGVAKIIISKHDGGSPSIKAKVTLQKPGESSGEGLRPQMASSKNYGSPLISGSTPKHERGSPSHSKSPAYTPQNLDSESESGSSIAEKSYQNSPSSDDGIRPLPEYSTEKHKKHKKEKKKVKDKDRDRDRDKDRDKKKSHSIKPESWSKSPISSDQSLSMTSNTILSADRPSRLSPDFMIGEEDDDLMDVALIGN
inactive: [1] -0.049 | [2] 0.002 | [4] 0.032 | [5] -0.008 | [6] -0.106 | [7] 0.033 | [8] 0.189 | [9] 0.019 | [10] 0.027
active: [3] -0.28

MAP4K5 (UniProt Q9Y4K4)
active: [3] -0.289
inactive: [1] -0.02 | [2] 0.067 | [4] -0.045 | [5] -0.057 | [6] -0.034 | [7] 0.034 | [8] -0.014 | [9] -0.046 | [10] -0.02

MFN2 (UniProt O95140)
Chain of UniProt O95140 (O95140 whole entry, looked up): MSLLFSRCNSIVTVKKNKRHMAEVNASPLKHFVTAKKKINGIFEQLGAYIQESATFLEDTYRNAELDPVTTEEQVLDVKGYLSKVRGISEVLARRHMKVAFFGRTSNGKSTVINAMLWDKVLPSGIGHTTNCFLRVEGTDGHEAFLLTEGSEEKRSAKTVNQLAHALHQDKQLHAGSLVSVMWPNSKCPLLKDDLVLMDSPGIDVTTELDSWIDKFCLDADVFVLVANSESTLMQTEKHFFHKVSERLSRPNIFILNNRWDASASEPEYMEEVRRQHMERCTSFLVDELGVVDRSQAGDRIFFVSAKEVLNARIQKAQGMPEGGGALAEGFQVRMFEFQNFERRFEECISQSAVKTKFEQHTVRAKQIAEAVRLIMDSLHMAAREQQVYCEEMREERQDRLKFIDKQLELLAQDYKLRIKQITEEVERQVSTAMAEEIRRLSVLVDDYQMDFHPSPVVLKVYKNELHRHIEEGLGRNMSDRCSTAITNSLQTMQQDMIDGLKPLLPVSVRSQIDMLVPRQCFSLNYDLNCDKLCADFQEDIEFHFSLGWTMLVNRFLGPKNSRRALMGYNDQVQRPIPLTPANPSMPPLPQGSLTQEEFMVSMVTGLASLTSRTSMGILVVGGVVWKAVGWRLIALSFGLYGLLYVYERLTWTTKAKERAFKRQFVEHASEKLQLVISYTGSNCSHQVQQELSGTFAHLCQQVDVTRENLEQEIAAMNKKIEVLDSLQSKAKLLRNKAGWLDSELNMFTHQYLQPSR
active: [6] -0.479
inactive: [1] -0.033 | [2] 0.03 | [3] -0.055 | [4] -0.014 | [5] 0.009 | [7] 0.032 | [8] -0.017 | [9] -0.022 | [10] 0.049

KEL (UniProt P23276)
inactive: [1] -0.001 | [2] 0.052 | [3] -0.028 | [4] -0.011 | [5] 0.054 | [6] 0.025 | [7] -0.102 | [8] -0.02 | [9] -0.006 | [10] 0.041

LEO1 (UniProt Q8WVC0)
active: [10] -0.394
inactive: [1] 0.134 | [2] 0.026 | [3] -0.027 | [4] -0.031 | [5] -0.044 | [6] -0.016 | [7] 0.068 | [8] 0.019 | [9] 0.019

LRPPRC (UniProt P42704)
inactive: [1] -0.18 | [2] -0.013 | [3] -0.439 | [4] -0.144 | [5] -0.891 | [7] 0.059 | [8] 0 | [9] 0.062 | [10] -0.252
active: [6] -1.09

KCTD10 (UniProt Q9H3F6)
inactive: [1] 0.01 | [2] 0.024 | [3] -0.037 | [4] -0.049 | [5] 0.043 | [7] -0.02 | [8] -0.021 | [9] -0.017 | [10] -0.034
active: [6] 0.277

LRRFIP1 (UniProt Q32MZ4)
inactive: [1] 0.014 | [2] 0.019 | [3] 0.027 | [4] -0.003 | [5] 0.063 | [6] 0.084 | [7] 0.011 | [8] 0 | [9] 0 | [10] -0.043

KIF13A (UniProt Q9H1H9)
Chain of UniProt Q9H1H9 (Q9H1H9 whole entry, looked up): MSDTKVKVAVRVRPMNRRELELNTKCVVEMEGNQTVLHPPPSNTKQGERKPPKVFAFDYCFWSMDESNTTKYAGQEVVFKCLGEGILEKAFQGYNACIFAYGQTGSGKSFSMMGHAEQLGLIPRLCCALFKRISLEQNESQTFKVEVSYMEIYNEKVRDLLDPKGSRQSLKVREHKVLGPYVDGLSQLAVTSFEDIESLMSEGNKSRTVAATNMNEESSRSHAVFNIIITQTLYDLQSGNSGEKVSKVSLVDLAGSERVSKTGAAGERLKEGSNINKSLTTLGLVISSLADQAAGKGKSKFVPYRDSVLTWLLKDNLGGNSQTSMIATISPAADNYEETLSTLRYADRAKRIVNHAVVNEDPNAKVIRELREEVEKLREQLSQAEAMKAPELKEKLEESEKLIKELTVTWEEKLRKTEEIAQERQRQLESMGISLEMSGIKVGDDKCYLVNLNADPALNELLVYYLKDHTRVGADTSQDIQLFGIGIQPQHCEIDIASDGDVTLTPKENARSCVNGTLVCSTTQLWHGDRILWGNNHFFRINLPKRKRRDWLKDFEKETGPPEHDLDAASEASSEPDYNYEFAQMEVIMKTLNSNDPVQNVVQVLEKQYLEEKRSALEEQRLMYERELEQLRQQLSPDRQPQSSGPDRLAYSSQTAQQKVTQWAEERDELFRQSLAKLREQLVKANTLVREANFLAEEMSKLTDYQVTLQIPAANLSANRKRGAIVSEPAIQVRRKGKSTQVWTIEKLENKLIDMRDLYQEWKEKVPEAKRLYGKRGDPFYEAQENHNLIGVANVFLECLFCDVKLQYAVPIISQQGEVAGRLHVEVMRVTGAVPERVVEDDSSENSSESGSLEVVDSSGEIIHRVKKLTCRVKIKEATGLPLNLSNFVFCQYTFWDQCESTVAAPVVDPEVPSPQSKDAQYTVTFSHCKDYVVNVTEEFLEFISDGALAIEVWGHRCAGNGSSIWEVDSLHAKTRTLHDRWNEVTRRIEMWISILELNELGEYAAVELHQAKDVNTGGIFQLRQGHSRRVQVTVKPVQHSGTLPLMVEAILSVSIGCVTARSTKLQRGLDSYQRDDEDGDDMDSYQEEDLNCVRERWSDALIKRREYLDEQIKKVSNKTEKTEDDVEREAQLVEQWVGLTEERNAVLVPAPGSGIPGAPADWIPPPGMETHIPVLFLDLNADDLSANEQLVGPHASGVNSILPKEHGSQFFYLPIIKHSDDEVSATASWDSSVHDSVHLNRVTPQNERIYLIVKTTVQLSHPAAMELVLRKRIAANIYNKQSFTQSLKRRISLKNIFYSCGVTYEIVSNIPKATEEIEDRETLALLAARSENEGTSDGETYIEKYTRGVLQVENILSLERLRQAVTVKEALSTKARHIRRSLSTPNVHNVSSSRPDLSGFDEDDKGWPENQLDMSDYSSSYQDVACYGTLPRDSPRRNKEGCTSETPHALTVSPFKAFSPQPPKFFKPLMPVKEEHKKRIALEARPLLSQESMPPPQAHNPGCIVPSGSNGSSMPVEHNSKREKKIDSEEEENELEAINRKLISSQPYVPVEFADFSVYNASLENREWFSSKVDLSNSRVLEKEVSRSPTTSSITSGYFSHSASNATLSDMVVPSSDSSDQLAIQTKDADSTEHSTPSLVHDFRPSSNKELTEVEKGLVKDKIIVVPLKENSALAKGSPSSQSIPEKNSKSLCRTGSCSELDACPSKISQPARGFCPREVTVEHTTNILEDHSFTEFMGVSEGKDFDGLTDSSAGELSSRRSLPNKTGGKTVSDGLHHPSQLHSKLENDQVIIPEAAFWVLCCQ
inactive: [1] 0.045 | [2] 0.042 | [3] 0.047 | [4] -0.015 | [5] 0.025 | [6] -0.069 | [7] 0.035 | [8] -0.008 | [9] -0.01 | [10] -0.044

MARK3 (UniProt P27448)
active: [3] -2.03
inactive: [1] -0.071 | [2] -0.026 | [4] 0.014 | [5] -0.035 | [6] -0.171 | [7] 0.084 | [8] 0.156 | [9] 0.136 | [10] 0.026

LARP4B (UniProt Q92615)
inactive: [1] -0.122 | [2] 0.007 | [3] -0.048 | [4] 0.135 | [5] 0.018 | [6] -0.213 | [7] 0.002 | [8] 0.143 | [9] 0 | [10] 0.034

KPNA1 (UniProt P52294)
inactive: [1] -0.046 | [2] -0.073 | [3] 0.062 | [4] 0.089 | [5] -0.022 | [6] 0.084 | [7] 0.123 | [8] 0.071 | [9] -0.05
active: [10] -0.26

KHDC4 (UniProt Q7Z7F0)
inactive: [1] 0.034 | [2] 0.025 | [3] 0.003 | [4] 0.012 | [5] -0.201 | [6] -0.009 | [7] 0.015 | [8] -0.001 | [9] 0.008 | [10] 0.021

MAIP1 (UniProt Q8WWC4)
Chain of UniProt Q8WWC4 (Q8WWC4 whole entry, looked up): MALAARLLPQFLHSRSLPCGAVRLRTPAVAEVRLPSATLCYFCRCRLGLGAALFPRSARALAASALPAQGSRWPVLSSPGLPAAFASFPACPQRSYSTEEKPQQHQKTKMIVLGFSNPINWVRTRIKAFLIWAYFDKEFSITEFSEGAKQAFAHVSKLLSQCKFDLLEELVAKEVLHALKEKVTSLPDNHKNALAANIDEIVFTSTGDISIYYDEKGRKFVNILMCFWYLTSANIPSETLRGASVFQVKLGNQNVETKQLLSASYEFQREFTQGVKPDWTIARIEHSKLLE
inactive: [1] 0 | [2] -0.014 | [3] -0.004 | [4] -0.028 | [5] 0.09 | [6] -0.201 | [7] -0.026 | [8] -0.042 | [9] -0.011 | [10] 0.052

MED16 (UniProt Q9Y2X0)
inactive: [1] 0 | [2] 0.003 | [4] 0.033 | [5] -0.029 | [6] -0.008 | [7] 0.064 | [8] 0.112 | [9] -0.019 | [10] 0.17
active: [3] -0.358

LARP4 isoform 4 (UniProt Q71RC2)
inactive: [1] -0.091 | [2] 0.037 | [3] -0.128 | [4] 0.068 | [5] 0.046 | [6] -0.19 | [7] 0.059 | [8] 0.114 | [9] 0.133 | [10] -0.054

LYPLA2 (UniProt O95372)
inactive: [1] 0.062 | [2] 0.003 | [3] -0.134 | [4] -0.036 | [5] -0.106 | [6] -0.04 | [7] -0.056 | [8] -0.067 | [9] -0.021 | [10] 0.197

MED8 isoform 2 (UniProt Q96G25)
inactive: [1] -0.051 | [2] 0.038 | [3] -0.216 | [4] -0.013 | [5] -0.081 | [6] 0.05 | [7] 0.06 | [8] -0.043 | [9] 0.016

KNTC1 (UniProt P50748)
inactive: [1] -0.084 | [2] -0.028 | [3] 0.058 | [4] -0.007 | [5] 0.012 | [6] -0.157 | [7] 0.039 | [8] 0.095 | [9] -0.02 | [10] -0.008

KIF11 (UniProt P52732)
inactive: [1] -0.097 | [2] -0.049 | [3] 0.063 | [4] 0.045 | [5] -0.024 | [6] -0.229 | [7] 0.04 | [8] 0.188 | [9] 0.006 | [10] -0.014

MARCKS (UniProt P29966)
inactive: [1] -0.077 | [2] 0.071 | [3] 0.014 | [4] 0.025 | [5] -0.099 | [6] 0.039 | [7] 0.134 | [8] -0.109 | [9] 0.031 | [10] 0.002

LONP2 (UniProt Q86WA8)
inactive: [1] -0.016 | [2] -0.023 | [3] -0.033 | [4] 0.103 | [5] -0.135 | [6] 0.004 | [8] -0.008 | [9] -0.271 | [10] -0.009
active: [7] -0.609

KSR1 (UniProt Q8IVT5)
inactive: [1] -0.07 | [2] -0.084 | [4] 0.065 | [5] -0.231 | [6] -0.085 | [7] 0.085 | [8] 0.035 | [9] 0.011 | [10] 0.044
active: [3] -0.807

— the supplement of paper PMC10849652
